Percent Effect data for 11 molecules are collected here from ChEMBL document CHEMBL3988442, “University of Dundee, Small-Polar-MMV Screening Library” (2021).

For some of these results: Potency and affinity values are given separately.

Parameters in all cases: scale not given: direction of the effect not stated beside the values
The target in assay [1] is Protein translocase subunit SecA (Escherichia coli (strain K12)) (UniProt P10408). Nature of the assay: Assay to Identify E. coli SecA ATPase Inhibitors. Type of assay: functional. To be noted: 30 µM.
Protein translocase subunit SecA (Escherichia coli (strain K12)), sequence (P10408 whole entry): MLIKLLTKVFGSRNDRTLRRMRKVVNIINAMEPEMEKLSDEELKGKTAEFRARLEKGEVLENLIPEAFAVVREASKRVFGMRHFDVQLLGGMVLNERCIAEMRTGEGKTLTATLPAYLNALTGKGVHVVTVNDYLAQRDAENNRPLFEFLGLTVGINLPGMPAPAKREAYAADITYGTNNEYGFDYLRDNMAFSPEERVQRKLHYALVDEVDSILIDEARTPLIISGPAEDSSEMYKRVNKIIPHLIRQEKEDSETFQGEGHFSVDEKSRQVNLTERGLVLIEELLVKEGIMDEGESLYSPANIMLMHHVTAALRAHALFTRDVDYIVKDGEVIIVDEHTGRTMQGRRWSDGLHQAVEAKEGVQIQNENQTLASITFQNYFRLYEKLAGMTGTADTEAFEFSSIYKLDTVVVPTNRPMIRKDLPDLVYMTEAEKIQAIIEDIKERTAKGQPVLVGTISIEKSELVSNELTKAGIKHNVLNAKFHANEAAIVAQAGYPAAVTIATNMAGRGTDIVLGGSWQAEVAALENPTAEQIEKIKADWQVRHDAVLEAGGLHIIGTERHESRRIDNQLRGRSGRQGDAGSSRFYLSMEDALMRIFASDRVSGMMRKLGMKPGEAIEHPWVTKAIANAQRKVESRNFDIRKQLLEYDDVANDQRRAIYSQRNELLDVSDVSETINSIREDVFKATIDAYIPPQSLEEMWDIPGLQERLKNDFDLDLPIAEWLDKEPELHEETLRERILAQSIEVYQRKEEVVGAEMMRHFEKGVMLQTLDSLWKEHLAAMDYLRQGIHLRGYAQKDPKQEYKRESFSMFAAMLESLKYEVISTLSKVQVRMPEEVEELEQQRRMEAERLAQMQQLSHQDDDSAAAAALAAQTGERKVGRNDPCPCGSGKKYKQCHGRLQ
For assay [2], the target named is T1, Ubiquitin-activating enzyme e1, putative (Leishmania donovani (strain BPK282A1)) (UniProt E9BSI1).
T1 sequence (whole entry): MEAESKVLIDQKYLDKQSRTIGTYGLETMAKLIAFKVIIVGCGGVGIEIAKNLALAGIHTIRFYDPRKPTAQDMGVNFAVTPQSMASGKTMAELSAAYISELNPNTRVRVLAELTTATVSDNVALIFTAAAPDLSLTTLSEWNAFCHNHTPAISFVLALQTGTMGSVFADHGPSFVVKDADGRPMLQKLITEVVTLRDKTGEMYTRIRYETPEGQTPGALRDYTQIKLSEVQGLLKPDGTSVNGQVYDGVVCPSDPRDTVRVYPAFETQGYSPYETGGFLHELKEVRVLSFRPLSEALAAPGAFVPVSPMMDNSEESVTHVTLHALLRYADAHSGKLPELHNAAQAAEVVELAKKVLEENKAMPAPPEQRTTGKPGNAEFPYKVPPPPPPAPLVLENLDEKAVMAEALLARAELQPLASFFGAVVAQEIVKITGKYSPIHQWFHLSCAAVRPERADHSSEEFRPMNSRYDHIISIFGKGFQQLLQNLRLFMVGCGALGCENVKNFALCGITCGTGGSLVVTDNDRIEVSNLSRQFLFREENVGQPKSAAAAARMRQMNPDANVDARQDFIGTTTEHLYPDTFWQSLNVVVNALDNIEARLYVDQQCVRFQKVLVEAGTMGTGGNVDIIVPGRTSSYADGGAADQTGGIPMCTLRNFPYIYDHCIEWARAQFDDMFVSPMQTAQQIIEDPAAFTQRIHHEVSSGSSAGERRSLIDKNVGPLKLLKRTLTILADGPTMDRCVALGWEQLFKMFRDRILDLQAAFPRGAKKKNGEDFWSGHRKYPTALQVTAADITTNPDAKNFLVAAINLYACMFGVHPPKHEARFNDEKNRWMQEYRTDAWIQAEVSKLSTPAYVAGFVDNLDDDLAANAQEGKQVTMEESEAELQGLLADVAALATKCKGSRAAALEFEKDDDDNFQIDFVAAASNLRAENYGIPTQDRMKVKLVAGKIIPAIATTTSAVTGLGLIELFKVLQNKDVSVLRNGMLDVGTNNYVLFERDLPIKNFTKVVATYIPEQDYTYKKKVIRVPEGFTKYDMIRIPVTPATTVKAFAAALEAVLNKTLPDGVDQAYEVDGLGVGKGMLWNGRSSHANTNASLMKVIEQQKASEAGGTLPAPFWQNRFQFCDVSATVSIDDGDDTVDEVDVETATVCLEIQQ
Kind of assay: Leishmania donovani Ubiquitin Activating Enzyme (LdE1). Format: functional. Conditions: 30 µM.

The target in assay [3] is AMP-activated protein kinase, AMPK (Homo sapiens) (UniProt P54646+O43741+P54619+Q9UGJ0+Q9Y478+Q13131+Q9UGI9). Kind of assay: AMP-dependent Kinase enzyme assay. An in vitro enzyme assay that detects ADP turnover that is directly proportional to AMPK activity. This uses naive AMPK that is activated during the assay with MK-8722. Format: functional. Conditions: 30 µM.
Assay [4] addresses Sialic acid-binding Ig-like lectin 9 (Homo sapiens) (UniProt Q9Y336). Kind of assay: Hs-Siglec9 ALPHAscreen SOP 20170721. Conditions: 10 µM. In general terms: Alpha assays give light when donor and acceptor beads are brought close together.
A further assay has as its system Trypanosoma cruzi. Nature of the assay: Trypanosoma cruzi phosphomannomutase and mannose-1-phosphate guanylyltransferase assay. Format: functional. To be noted: 10 µM.
Assay [5] deals with T2, Arginase-2, mitochondrial (Homo sapiens) (UniProt P78540).
T2 sequence (whole entry): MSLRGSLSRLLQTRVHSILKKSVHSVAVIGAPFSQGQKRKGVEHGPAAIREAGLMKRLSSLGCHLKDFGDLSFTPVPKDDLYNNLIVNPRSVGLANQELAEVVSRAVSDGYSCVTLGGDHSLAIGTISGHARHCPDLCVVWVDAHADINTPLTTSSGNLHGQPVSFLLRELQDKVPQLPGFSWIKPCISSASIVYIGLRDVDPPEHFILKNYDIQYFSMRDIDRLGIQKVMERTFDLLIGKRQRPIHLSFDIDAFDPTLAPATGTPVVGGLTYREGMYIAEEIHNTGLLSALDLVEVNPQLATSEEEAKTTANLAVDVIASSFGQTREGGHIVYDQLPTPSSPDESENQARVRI
Nature of the assay: in vitro enzyme assay to detect the production of urea directly proportional to the activity of Arginase II. Also: in the data most compounds retested in dose-response had high values. Type of assay: functional. To be noted: 33.3 µM.

In assay [6] the target is T3, Proteasome subunit beta (Trypanosoma cruzi) (UniProt O96673).
T3 sequence (whole entry): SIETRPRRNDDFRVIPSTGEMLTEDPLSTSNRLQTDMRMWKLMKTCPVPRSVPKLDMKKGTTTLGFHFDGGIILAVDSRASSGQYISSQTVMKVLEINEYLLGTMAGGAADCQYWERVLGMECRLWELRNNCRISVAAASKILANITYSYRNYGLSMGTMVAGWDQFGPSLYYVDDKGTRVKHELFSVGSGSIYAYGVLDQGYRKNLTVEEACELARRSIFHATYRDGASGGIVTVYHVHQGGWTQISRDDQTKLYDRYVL
Kind of assay: Trypanosoma cruzi proteasome chymotrypsin-like activity (TcProtChymo) assay. Also: in the data most compounds retested in dose-response had high values. Type of assay: functional. Conditions: 9.37 µM.

The next assay is filed under the species Homo sapiens. Kind of assay: To identify inhibition of the IFN signalling (Jak-Stat) pathway via expression of an eGFP reporter gene under the control of an IFN-stimulated response element (ISRE) containing MxA promoter. Type of assay: functional. Conditions: 30 µM.
For assay [7], the target named is T4, Tyrosyl-tRNA synthetase, putative (Trypanosoma cruzi (strain CL Brener)) (UniProt Q4DSP6).
T4 sequence (whole entry): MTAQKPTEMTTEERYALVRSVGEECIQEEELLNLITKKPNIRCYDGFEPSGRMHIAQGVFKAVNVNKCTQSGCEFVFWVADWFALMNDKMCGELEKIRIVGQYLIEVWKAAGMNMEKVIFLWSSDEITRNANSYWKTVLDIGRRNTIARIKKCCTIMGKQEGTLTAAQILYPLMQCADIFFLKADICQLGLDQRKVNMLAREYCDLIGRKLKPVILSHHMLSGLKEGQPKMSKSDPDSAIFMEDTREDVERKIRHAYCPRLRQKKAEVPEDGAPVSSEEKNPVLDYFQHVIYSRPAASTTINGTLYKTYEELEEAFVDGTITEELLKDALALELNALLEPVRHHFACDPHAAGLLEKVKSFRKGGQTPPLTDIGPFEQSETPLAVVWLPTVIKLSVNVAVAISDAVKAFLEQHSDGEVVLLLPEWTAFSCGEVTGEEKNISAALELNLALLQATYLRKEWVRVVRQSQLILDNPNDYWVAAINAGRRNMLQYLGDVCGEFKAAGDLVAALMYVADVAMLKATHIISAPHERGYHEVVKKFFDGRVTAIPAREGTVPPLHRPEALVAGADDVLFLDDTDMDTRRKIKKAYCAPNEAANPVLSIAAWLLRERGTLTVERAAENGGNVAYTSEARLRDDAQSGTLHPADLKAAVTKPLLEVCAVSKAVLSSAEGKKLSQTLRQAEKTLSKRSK
Kind of assay: Trypanosoma cruzi tyrosyl tRNA synthetase (TcYRS) _High Tyrosine SOP. Also: in the data most compounds retested in dose-response had high values. Format: functional. To be noted: 30 µM.

Assay [8] deals with T4, Tyrosyl-tRNA synthetase, putative (Trypanosoma cruzi (strain CL Brener)). Kind of assay: Trypanosoma cruzi tyrosyl tRNA synthetase (TcYRS) SOP. To be noted: 30 µM. Type of assay: functional.
Assay [9] addresses Chromo domain-containing protein 1 (Saccharomyces cerevisiae (strain ATCC 204508 / S288c) (Baker's yeast)) (UniProt P32657). Nature of the assay: ScCHD-1 Enzyme Inhibition Assay. Also: in the data most compounds retested in dose-response had high values. Format: functional. Conditions: 30 µM.

Chromo domain-containing protein 1 (Saccharomyces cerevisiae (strain ATCC 204508 / S288c) (Baker's yeast)), sequence (P32657 whole entry, the tested form may be a part): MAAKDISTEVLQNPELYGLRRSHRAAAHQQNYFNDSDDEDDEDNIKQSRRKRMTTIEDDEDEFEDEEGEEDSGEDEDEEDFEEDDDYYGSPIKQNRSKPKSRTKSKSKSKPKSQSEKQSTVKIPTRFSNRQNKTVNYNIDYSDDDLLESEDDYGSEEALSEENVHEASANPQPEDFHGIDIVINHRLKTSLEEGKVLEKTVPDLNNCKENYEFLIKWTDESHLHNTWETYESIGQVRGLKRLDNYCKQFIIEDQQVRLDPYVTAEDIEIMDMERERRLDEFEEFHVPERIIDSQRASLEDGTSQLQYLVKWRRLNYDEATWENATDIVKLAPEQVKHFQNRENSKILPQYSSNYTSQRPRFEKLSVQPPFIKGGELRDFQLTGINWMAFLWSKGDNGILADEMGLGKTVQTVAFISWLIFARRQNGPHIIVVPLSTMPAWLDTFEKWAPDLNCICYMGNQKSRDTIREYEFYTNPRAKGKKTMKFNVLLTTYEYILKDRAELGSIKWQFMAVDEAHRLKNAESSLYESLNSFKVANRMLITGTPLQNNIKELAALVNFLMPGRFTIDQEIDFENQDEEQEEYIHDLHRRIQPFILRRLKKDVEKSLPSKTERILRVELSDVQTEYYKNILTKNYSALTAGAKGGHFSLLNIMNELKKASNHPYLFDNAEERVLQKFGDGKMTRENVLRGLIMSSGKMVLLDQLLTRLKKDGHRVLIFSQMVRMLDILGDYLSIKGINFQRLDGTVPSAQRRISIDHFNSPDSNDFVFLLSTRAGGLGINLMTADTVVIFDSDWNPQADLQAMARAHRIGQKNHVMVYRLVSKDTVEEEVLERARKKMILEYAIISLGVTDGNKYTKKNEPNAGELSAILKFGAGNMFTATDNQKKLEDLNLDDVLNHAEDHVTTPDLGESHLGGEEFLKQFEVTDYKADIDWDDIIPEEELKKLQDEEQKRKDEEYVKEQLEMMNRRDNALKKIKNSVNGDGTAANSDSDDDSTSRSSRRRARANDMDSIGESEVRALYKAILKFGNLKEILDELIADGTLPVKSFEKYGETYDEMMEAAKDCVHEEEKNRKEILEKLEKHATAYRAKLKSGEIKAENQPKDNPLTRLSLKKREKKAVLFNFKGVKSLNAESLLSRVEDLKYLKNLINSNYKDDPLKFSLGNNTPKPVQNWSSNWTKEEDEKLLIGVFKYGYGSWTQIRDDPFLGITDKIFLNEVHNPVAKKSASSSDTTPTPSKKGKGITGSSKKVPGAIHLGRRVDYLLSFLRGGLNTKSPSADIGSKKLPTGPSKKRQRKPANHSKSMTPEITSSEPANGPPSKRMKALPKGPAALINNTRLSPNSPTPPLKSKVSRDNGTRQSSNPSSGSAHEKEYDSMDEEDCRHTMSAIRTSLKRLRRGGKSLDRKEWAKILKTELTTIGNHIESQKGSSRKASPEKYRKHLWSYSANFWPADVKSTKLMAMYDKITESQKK
Sialic acid-binding Ig-like lectin 9 (Homo sapiens), sequence (Q9Y336 whole entry): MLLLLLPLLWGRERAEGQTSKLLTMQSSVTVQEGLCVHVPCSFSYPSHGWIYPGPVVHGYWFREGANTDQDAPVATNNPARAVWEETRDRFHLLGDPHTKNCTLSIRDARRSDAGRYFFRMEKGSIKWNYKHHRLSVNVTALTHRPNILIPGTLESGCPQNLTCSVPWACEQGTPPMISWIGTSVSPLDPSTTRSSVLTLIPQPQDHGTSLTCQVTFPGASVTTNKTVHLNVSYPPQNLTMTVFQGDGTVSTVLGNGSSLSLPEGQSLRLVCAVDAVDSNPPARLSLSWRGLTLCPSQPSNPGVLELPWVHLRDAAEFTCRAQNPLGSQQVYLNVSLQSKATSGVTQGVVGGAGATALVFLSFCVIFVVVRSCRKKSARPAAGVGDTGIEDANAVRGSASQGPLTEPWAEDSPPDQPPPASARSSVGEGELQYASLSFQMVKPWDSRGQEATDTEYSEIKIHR

Take `CCn1cc2c(n1)CN(Cc1ccoc1)CC2COCC1CC1` (stereo unspecified): the Percent Effect is -5.08% in [1]; -10.8% in assay [2]; -0.58% in assay [3]; 2.38% in assay [4]; 6.64% in the assay on Trypanosoma cruzi; -1.67% in assay [5]. Further, the Percent Effect in [6] is 7.69%; in the assay filed under Homo sapiens it was -8.7%; in [7] it was 11.9%; in [8], 8.54%; in assay [9], -4.61%.

As to `CCc1cc(NCc2ccccc2CN2CCCC2)n2ncnc2n1`, the Percent Effect is -5.91% in assay [1]; 0% in [2]; -0.284% in [3]; -9.79% in assay [4]; -4.38% in the assay with Trypanosoma cruzi; 5.92% in [5]. Also, the Percent Effect in assay [6] is 17.4%; in the assay listed under Homo sapiens, -22.7%; in assay [7] it was 3.19%; in [8], -2.6%; in assay [9], -5.77%.

As to `CC1CCCN(Cc2c(C3CCOCC3)[nH]c3ncccc23)C1` (stereo unspecified), the Percent Effect in [1] is -2.15%; in assay [2], 25.7%; in [3] it was 4.08%; in assay [4], -6.47%; in the assay with Trypanosoma cruzi, 0.198%; in assay [5], -6.26%. Also, the Percent Effect in assay [6] is 14.3%; in the assay filed under Homo sapiens, 11%; in [7], 2.15%; in assay [8] it was 11.7%; in assay [9], -12%.

As to `O=C(c1cnco1)N1C[C@@H]2CC[C@H](Oc3cccc(F)c3)[C@@H]2C1`, the Percent Effect in assay [1] is -9.68%; in assay [2], 12.2%; in assay [3], 2.91%; in assay [4], 6.76%; in the assay with Trypanosoma cruzi, 0.988%; in assay [5] it was -4.41%. Also, the Percent Effect was 10.9% in assay [6]; 9.56% in the assay listed under Homo sapiens; 3.23% in [7]; 11.7% in [8]; -8.63% in assay [9].

In the case of `CN1CC(=O)N(c2cccc(F)c2)CC12CCN(S(C)(=O)=O)C2` (stereo unspecified), the Percent Effect in assay [1] is -4.45%; in assay [2], 10.8%; in assay [3], 2.57%; in assay [4], 0.944%; in the assay on Trypanosoma cruzi it was -1.07%; in [5], 3.5%. Moreover, the Percent Effect is 18.8% in assay [6]; -6.25% in the assay listed under Homo sapiens; 4.32% in [7]; 10.3% in assay [8]; -1.22% in assay [9].

On to `O=C1NCC2(CCCN(Cc3ccccc3F)C2)Oc2ccccc21` (stereo unspecified), for which the Percent Effect was 1.88% in assay [1]; 12.2% in assay [2]; 9.79% in [3]; -6.32% in assay [4]; -2.77% in the assay on Trypanosoma cruzi; 5.34% in assay [5]. Moreover, the Percent Effect in assay [6] was 9.52%; in the assay filed under Homo sapiens it was 9.51%; in [7] it was 3.23%; in [8], 9.09%; in assay [9] it was -14.2%.

Regarding `O=C(N1CCCC1)N1Cc2nccn2CC(CN2CCCC2)C1` (stereo unspecified), the Percent Effect in assay [1] was 0.719%; in assay [2] it was 5.41%; in assay [3], 7.93%; in assay [4], -1.18%; in the assay on Trypanosoma cruzi, -5.77%; in assay [5] it was -0.955%. Besides, the Percent Effect was 25.8% in assay [6]; -2.41% in the assay filed under Homo sapiens; -1.08% in [7]; 10.3% in [8]; -2.63% in assay [9].

As to `Cc1nc(C2CCCN(C(=O)c3ccc(Cn4cccn4)o3)C2)no1` (stereo unspecified), the Percent Effect in assay [1] was 0.739%; in assay [2], -5.2%; in [3], 2.21%; in [4], 1.09%; in the assay on Trypanosoma cruzi it was -2.43%; in assay [5] it was 5.34%. The Percent Effect in assay [6] was -4.9%; in the assay listed under Homo sapiens it was 10.9%; in [7], 3.88%; in assay [8] it was 0%; in assay [9] it was 0.66%.

Turning to `Cc1cnn(C2CCCN(C(=O)c3cc(C)sc3C)C2)c1` (stereo unspecified), the Percent Effect was 2.61% in assay [1]; 7.89% in assay [2]; 4.46% in [3]; -9.37% in assay [4]; -4.97% in the assay with Trypanosoma cruzi; 1.18% in assay [5]. The Percent Effect in assay [6] was 18.7%; in the assay filed under Homo sapiens, -4.44%; in assay [7], 5.32%; in [8] it was 7.79%; in assay [9] it was -5.57%.

As to `COCC(NC(=O)c1cnn(C)c1)c1cccc(C(F)(F)F)c1` (stereo unspecified), the Percent Effect is -8.86% in assay [1]; 0% in assay [2]; -3.2% in assay [3]; -6.41% in [4]; -4.11% in the assay on Trypanosoma cruzi; 0.455% in assay [5]. Further, the Percent Effect in assay [6] was 7.28%; in the assay listed under Homo sapiens, -1.62%; in assay [7], 0%; in [8] it was 0%; in [9] it was 0.364%.

Consider `Cc1ccc(CN2C[C@@H]3COC[C@H](C(=O)N4CCCCO4)[C@@H]3C2)o1`, for which the Percent Effect in [1] is -1.82%; in assay [2], 13.3%; in assay [3], 7.57%; in assay [4], 2.5%; in the assay on Trypanosoma cruzi it was 1.57%; in assay [5], -1.17%. Moreover, the Percent Effect in assay [6] is 4.32%; in the assay filed under Homo sapiens it was 0.512%; in assay [7], 7.45%; in assay [8] it was 19.2%; in [9], -3.93%.
